Data as given in PubChem BioAssay (NCI).
The panel holds about 79,000 compounds, 15% with a hit somewhere; the sample as a whole holds those more often. Values without a mark were called inactive. Cut-off read from the data, not from the text of the source: active = growth inhibition above about 70%; inactive = the rest.

experiment: NCI Yeast Anticancer Drug Screen. Data for the rad50 strain (AID 155);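 note: 0% = growth of vehicle-only cultures of the same strain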; settings: S. cerevisiae rad50 strain growth inhibition; at 50.0 µM; hits give high values
Outline: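 Cells are treated with compound, grown, and their growth is then scored against vehicle-only cultures of the same repair-deficient yeast strain.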

| SMILES | growth inhibition [%] |
| --- | --- |
| C/C(=N/NC(N)=O)c1ccc(C)o1 | 1.85 |
| COc1ccccc1NC(N)=S | -9.1 |
| N#CC1CCCC/C1=N/NC(N)=O (stereo not given) | -11.9 |
| CCOc1ccccc1/C=C(\C#N)c1cccc(Cl)c1 | 42.6 |
| COc1ccc(CN=CN/C(C#N)=C(\N)C#N)cc1OC | -21.2 |
| c1ccc2c(c1)ccc1c3ccccc3ncc21 | 62.8 |
| Cc1ccc(N=Nc2c(C)nn(-c3ccccc3)c2C)c(Br)c1 | 26.6 |
| COc1cc2c(c3c1c(=O)c1ccccc1n3C)C=CC1(CCCCC1)O2 | -12.4 |
| Cc1ccc(C(C#N)c2ccc(N)cc2)cc1 (stereo not given) | 21.9 |
| O=C1Nc2ccccc2/C1=N/N=P(c1ccccc1)(c1ccccc1)c1ccccc1 | -10.2 |
| Nc1ncnc2c1nnn2CC(O)CO (stereo not given) | -36 |
| COC1(OC)C2(Cl)C(Cl)=C(Cl)C1(Cl)C1CCCCCC12 (stereo not given) | -4.95 |
| Cn1nc2ccccc2cc1=O | 20.7 |
| CC(=O)N(C(C)=O)C1=C(c2ccccc2)C(=O)c2ccccc21 | 13.2 |
| CCNC(=O)OC1C=CS(=O)(=O)C1 (stereo not given) | 5.25 |
| O=c1c2[nH]cnc2n(-c2ccccc2)c(=S)n1-c1ccccc1 | 6.5 |
| O=C(NCN1CCOCC1)Nc1ccccc1 | 8 |
| N#Cc1ccccc1OCCCCCCCCCCOc1ccccc1C#N | -2.8 |
| Cc1ccc(Nc2ccc(O)c3c2C(=O)c2ccccc2C3=O)cc1 | -17.9 |
| CC(=O)Nc1ccccc1NC1CC(C)N(c2ccccc2)N1C(C)=O (stereo not given) | -10.9 |

| SMILES | growth inhibition [%] |
| --- | --- |
| O=C(O)c1ccc(NC(=S)Nc2ccc(C(=O)O)cc2)cc1 | -13.5 |
| Cc1ccc2[nH]c(=S)n(CCc3ccccc3)c(=O)c2c1 | -1.95 |
| CC(CCc1ccccc1)N(C)C(=O)CNC(=O)CN1C(=O)c2ccccc2C1=O (stereo not given) | -18.9 |
| CC(=O)OC1CCC2(C)C(CCC3C2CCC2(C)C(C(C)C(=O)O)CCC32)C1 (stereo not given) | -10.7 |
| Nc1ccc(C(=O)Nc2ccc3c(O)cc(S(=O)(=O)O)cc3c2)cc1 | 23.2 |
| O=C1N(CC2CO2)CCN1CC1CO1 (stereo not given) | -22.4 |
| CCN(CC)C1Oc2cc3c(cc2C(c2cc(OC)c(O)c(OC)c2)C1C)OCO3 (stereo not given) | -14.6 |
| COC1(OC)CC2C(=O)N(Cc3ccccc3)C1C=C2S(=O)(=O)c1ccccc1 (stereo not given) | 2.5 |
| CSC(=S)Nc1cc(C)cc(C)n1 | 29.8 |
| O=C(NC(=O)c1ccccc1[N+](=O)[O-])Nc1ccc(Oc2ncc(Cl)cn2)c(C(F)(F)F)c1 | 17.1 |
| CC(CO)(CO)[N+](=O)[O-] | 19.2 |
| CCOC(=O)C1CC1c1ccccc1 (stereo not given) | 6.1 |
| COC(=O)CCC(=O)CN1C(=O)c2ccccc2C1=O | 14.8 |
| CN(Cc1ccccc1)C(=O)c1ccc(C(=O)N(C)Cc2ccccc2)cc1 | 1.75 |
| ClCCOC(c1ccc(Cl)cc1)c1ccc(Cl)cc1 | -1.6 |
| COc1cc2c(cc1O)C(=O)CCCC2 | -13.8 |
| COc1ccc(N(N=Nc2ccccc2)C(C)=O)cc1 | -2.05 |
| CN1C(=O)CNS1(=O)=O | -1.45 |
| Nc1nnc2nc(CC(=O)Cc3ccccc3)c(CC(=O)Cc3ccccc3)nn12 | 0.3 |
| Cc1cc(C)cc(C(C)C)c1 | -15.4 |

experiment: NCI Yeast Anticancer Drug Screen. Data for the mec2-1 strain (AID 157); settings: S. cerevisiae mec2-1 strain, at 50.0 µM, hits give high values
Outline: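 Readout is yeast growth inhibition, normalised to vehicle-treated controls, in the mec2-1 strain exposed to compound.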

| SMILES | growth inhibition [%] |
| --- | --- |
| C/C(=N/NC(N)=O)c1ccc(C)o1 | -3.55 |
| COc1ccccc1NC(N)=S | -8.5 |
| N#CC1CCCC/C1=N/NC(N)=O (stereo not given) | -6.65 |
| CCOc1ccccc1/C=C(\C#N)c1cccc(Cl)c1 | 9.75 |
| COc1ccc(CN=CN/C(C#N)=C(\N)C#N)cc1OC | -49.8 |
| c1ccc2c(c1)ccc1c3ccccc3ncc21 | 27.8 |
| Cc1ccc(N=Nc2c(C)nn(-c3ccccc3)c2C)c(Br)c1 | 10.8 |
| COc1cc2c(c3c1c(=O)c1ccccc1n3C)C=CC1(CCCCC1)O2 | -19.6 |
| Cc1ccc(C(C#N)c2ccc(N)cc2)cc1 (stereo not given) | -21.3 |
| O=C1Nc2ccccc2/C1=N/N=P(c1ccccc1)(c1ccccc1)c1ccccc1 | 0.35 |
| Nc1ncnc2c1nnn2CC(O)CO (stereo not given) | -19.2 |
| COC1(OC)C2(Cl)C(Cl)=C(Cl)C1(Cl)C1CCCCCC12 (stereo not given) | 2.8 |
| Cn1nc2ccccc2cc1=O | 2.65 |
| CC(=O)N(C(C)=O)C1=C(c2ccccc2)C(=O)c2ccccc21 | 22.2 |
| CCNC(=O)OC1C=CS(=O)(=O)C1 (stereo not given) | -9.45 |
| O=c1c2[nH]cnc2n(-c2ccccc2)c(=S)n1-c1ccccc1 | 1.8 |
| O=C(NCN1CCOCC1)Nc1ccccc1 | 0.6 |
| N#Cc1ccccc1OCCCCCCCCCCOc1ccccc1C#N | -4.15 |
| Cc1ccc(Nc2ccc(O)c3c2C(=O)c2ccccc2C3=O)cc1 | -3.6 |
| CC(=O)Nc1ccccc1NC1CC(C)N(c2ccccc2)N1C(C)=O (stereo not given) | -42.4 |

| SMILES | growth inhibition [%] |
| --- | --- |
| O=C(O)c1ccc(NC(=S)Nc2ccc(C(=O)O)cc2)cc1 | -0.15 |
| Cc1ccc2[nH]c(=S)n(CCc3ccccc3)c(=O)c2c1 | -23 |
| CC(CCc1ccccc1)N(C)C(=O)CNC(=O)CN1C(=O)c2ccccc2C1=O (stereo not given) | 1.35 |
| CC(=O)OC1CCC2(C)C(CCC3C2CCC2(C)C(C(C)C(=O)O)CCC32)C1 (stereo not given) | 1.85 |
| Nc1ccc(C(=O)Nc2ccc3c(O)cc(S(=O)(=O)O)cc3c2)cc1 | 5.55 |
| O=C1N(CC2CO2)CCN1CC1CO1 (stereo not given) | -10.2 |
| CCN(CC)C1Oc2cc3c(cc2C(c2cc(OC)c(O)c(OC)c2)C1C)OCO3 (stereo not given) | -23.9 |
| COC1(OC)CC2C(=O)N(Cc3ccccc3)C1C=C2S(=O)(=O)c1ccccc1 (stereo not given) | 9.65 |
| CSC(=S)Nc1cc(C)cc(C)n1 | 17.7 |
| O=C(NC(=O)c1ccccc1[N+](=O)[O-])Nc1ccc(Oc2ncc(Cl)cn2)c(C(F)(F)F)c1 | -23.6 |
| CC(CO)(CO)[N+](=O)[O-] | 9.65 |
| CCOC(=O)C1CC1c1ccccc1 (stereo not given) | -7.9 |
| COC(=O)CCC(=O)CN1C(=O)c2ccccc2C1=O | 9.1 |
| CN(Cc1ccccc1)C(=O)c1ccc(C(=O)N(C)Cc2ccccc2)cc1 | -1.65 |
| ClCCOC(c1ccc(Cl)cc1)c1ccc(Cl)cc1 | 3.5 |
| COc1cc2c(cc1O)C(=O)CCCC2 | 0.75 |
| COc1ccc(N(N=Nc2ccccc2)C(C)=O)cc1 | 2 |
| CN1C(=O)CNS1(=O)=O | 9.6 |
| Nc1nnc2nc(CC(=O)Cc3ccccc3)c(CC(=O)Cc3ccccc3)nn12 | -5.55 |
| Cc1cc(C)cc(C(C)C)c1 | -4.35 |
